Results published in PubChem BioAssay (NCATS).
This is one part of the list. Inconclusive results are not listed. Activity calls are given as the source filed them. Calls come from the whole dose curve; as a rule, active = well fitted inhibition curve with a large enough effect; inconclusive = small, poorly fitted or top-dose-only effect, or another doubt; inactive = no such curve, though single readings can be large or run the other way.

These compounds were tested against Luciferin 4-monooxygenase (Photinus pyralis) (UniProt P08659) (assay: Biochemical FLuc counterscreen for small molecule modulators of PMP22 gene expression (AID 1508640)). Conditions: purified P. pyralis FLuc, luminescence, 10 min; series mostly up to 57.5 µM.
Sequence of Luciferin 4-monooxygenase (Photinus pyralis) (P08659 whole entry, looked up): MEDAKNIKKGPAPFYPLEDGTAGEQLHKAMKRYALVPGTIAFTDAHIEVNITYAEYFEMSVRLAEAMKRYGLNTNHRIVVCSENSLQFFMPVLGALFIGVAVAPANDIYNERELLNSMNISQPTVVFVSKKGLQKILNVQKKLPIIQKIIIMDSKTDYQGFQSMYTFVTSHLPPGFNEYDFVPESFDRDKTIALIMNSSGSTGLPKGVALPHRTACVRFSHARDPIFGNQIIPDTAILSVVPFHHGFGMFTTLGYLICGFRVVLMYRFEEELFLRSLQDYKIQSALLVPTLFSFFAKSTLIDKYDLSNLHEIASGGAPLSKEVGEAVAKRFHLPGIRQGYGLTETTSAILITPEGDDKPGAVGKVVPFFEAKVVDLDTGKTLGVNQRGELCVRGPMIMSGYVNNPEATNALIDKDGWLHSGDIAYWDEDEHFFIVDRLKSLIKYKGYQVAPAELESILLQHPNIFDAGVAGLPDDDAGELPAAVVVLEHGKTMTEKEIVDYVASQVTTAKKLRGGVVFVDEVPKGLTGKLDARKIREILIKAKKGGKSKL
Source text: Assay Provider: Jim Inglese Ph.D. National Center for Advancing Translational Science, National Institutes of Health, Rockville, MD CMT is a heterogeneous group of neurological disorders that affect approximately 1 in 2,500 people. In particular, the most common form of CMT, CMT1A is genetically linked to the duplication of the PMP22 gene which leads to Schwann cell overexpression, thus manifesting itself as a typical case of dose-sensitive diseases. To identify small molecule compounds that can mediate the expression of PMP22 we developed a phenotypic assay screening strategy by utilizing genome editing techniques to construct Schwann cell lines containing novel reporter technology to monitor the transcriptional or translational regulation of PMP22. For high sensitivity we use a bioluminescent reporter system embedded in the 3' UTR of the PMP22 gene (S16(c9) Pmp22-F2sN) to identify compounds that inhibit gene expression. […] We can further discriminate the effect of all transcriptionally active molecules on PMP22 translation or stability with an assay that incorporates a short NLuc peptide (HiBiT) at the C-terminus of expressed PMP22 (S16(f8) PMP22-HiBiT) allowing alpha complementation and luminescence detection of membrane-associated PMP22 protein. These assays were screened against the NCATS Sytravon Library Collection. Miniaturization of these assays to 1536-well plate format for quantitative high throughput screening (qHTS) yielded rich data sets immediately from the qHTS assay (S16(c9) Pmp22-F2sN), when compared with data from a cell viability assay (Cell TiterGlo) to identify compounds that decreased the output signals through cellular toxicity to streamline the selection process of actives for subsequent characterization using the HiBiT assay (S16(f8) PMP22-HiBiT).
Biochemical FLuc assay PROTOCOL TABLE (format as described by Inglese J, Shamu CE and Guy RK. 2007) SEQUENCE No. (e.g., 1, 2, 3, etc.); PARAMETER (e.g., Cells, Incubation, Reagent, etc.); VALUE and DESCRIPTION. 1. Reagent. Add 3 uL substrate per well into Greiner 1536-well white/solid bottom high base, medium binding plates. 2. Compounds. Library compounds and controls added at 23nL per well, transferred by Pin Tool. 3. Incubation. Incubate plates 15 min at ambient temperature. 4. Reagent. Add 1uL FLuc enzyme solution per well of Greiner 1536-well plates. 5. Incubation. Incubate plates at room temperature for 10 min., protect from light. 6. Detector. FLuc luminescence measured using CCD-based camera (Viewlux). NOTES (numbers refer to Sequence numbers above; values are from representative experiments) 1. Dispense freshly prepared substrate (final concentration of 10 uM D-Luciferin, 10 mM Mg-Acetate, 50 mM Tris Acetate pH 7.6, 10 uM ATP, 0.01 % Tween-20, 0.05 % BSA) into 1,536-well Greiner white/solid bottom high base, medium binding plates. Protect from light. 4. Freshly prepared enzyme solution containing 10 nM P. pyralis in 50 mM Tris Acetate was filtered through a […] prior to dispensing. 6. Luminescence Read (Fluc): Clear filter; Exposure = 10 sec, Gain = High, Speed = Slow, Binning = 2X REFERENCES: 1. Inglese J, Shamu CE and Guy RK, Reporting data from high throughput screening of small molecule libraries, Nature Chemical Biology, 2007, 3(8): 438-441. doi.org/10.1038/nchembio0807-438 2. Yasgar A, Shinn P, Jadhav A, Auld DS, Michael S, Zheng W, Austin CP, Inglese J and Simeonov A, Compound Management for Quantitative High-Throughput Screening. J. Assoc. Lab. Auto., 2008, 13: 79-89. doi: 10.1016/j.jala.2007.12.004 3. […] Chemistry & Biology, 2012, 19: 1060-1072. doi.org/10.1016/j.chembiol.2012.07.015

SMILES	outcome
CC(C)(C)c1ccc(C(=O)NCC(c2ccco2)S(=O)(=O)c2ccc(F)cc2)cc1 (centres undefined)	inactive
Cc1sc(C2C(C#N)=C(N)N(c3cccc(Cl)c3)C3=C2C(=O)CCC3)cc1CN1CCOCC1 (centres undefined)	inactive
Cc1cc(OCC(=O)NCC2(N(C)C)CCCCC2)cc(C)c1Cl	inactive
CCOCCCNC(=O)c1c(NC(=O)c2nc(SC)ncc2Cl)sc2c1CCCC2	inactive
O=C(c1ccc2c(c1)N(Cc1ccc(F)cc1)C(=O)c1ccccc1S2(=O)=O)N1CCN(c2ccccn2)CC1	inactive
CCc1ccc(C2CC(=O)c3c([nH]c(C(=O)OCc4ccc(C)cc4)c3C)C2)cc1 (centres undefined)	inactive
Cc1cccc(Nc2cc(C)nc(-n3nc(C)cc3C)n2)c1	inactive
O=C(c1ccc(C(F)(F)F)cc1)N1CCC(c2nc(-c3ccc(S(=O)(=O)N4CCCC4)cc3)no2)CC1	inactive
CC(=O)N1CCCc2cc(S(=O)(=O)N3CCCC(C(=O)N4CCN(c5cccc(Cl)c5)CC4)C3)ccc21 (centres undefined)	inactive
Cc1ccc(NC(=O)c2nc(S(=O)(=O)Cc3cccc(C)c3)ncc2Cl)cc1	inactive
COc1ccccc1Nc1c2c(nc3ccc(NC(=O)/C=C/c4cc(OC)c(OC)c(OC)c4)cc13)CCCC2	inactive
CCCn1c(=N)c(C(=O)NCc2ccccc2)cc2c(=O)n3cccc(C)c3nc21	inactive
COc1ccc(CCNC(=O)c2cc(=O)c3c(C)cc(C)cc3o2)cc1OC	inactive
COc1cccc(NC(=O)N(Cc2cn(C)c3ccccc23)C2CCCCCC2)c1	inactive
CCOC(=O)C1CCN(C(=O)CSc2c3c(nc4ccc(Cl)cc24)CCCC3)CC1	inactive
CCOC(=O)c1c(C)[nH]c(CCC(=O)NCCCN2CCN(c3cc(C)ccc3C)CC2)c1C	inactive
CCOC(=O)c1ccc(NC(=O)CSc2nc3c([nH]c4ccccc43)c(=O)n2C)cc1	inactive
Cc1cc(F)ccc1NS(=O)(=O)c1ccc(-n2cccn2)cc1	inactive
O=C(CCS(=O)(=O)c1ccccc1)N(Cc1cccnc1)c1nc2c(F)cccc2s1	inactive
COc1ccc(-c2onc(C)c2C)cc1S(=O)(=O)NCC1CCN(Cc2cccc(F)c2)CC1	inactive

SMILES	outcome
COc1ccccc1-c1cc(C(F)(F)F)nc(S(=O)(=O)CCCC(=O)Nc2ccc(F)cc2F)n1	inactive
CCCCOc1ccc(CN2C(=O)C(=O)c3cc(Br)cc(C)c32)cc1OC	inactive
Cc1nnc(SCC(=O)NCc2ccccc2Cl)c2nn(-c3ccccc3)c(C)c12	inactive
CCCN1C(=O)C(O)(CC(=O)c2ccc(CC)cc2)c2cc(Br)ccc21 (centres undefined)	inactive
Cc1ccc(C)n1-c1nnc(N2CCC(C(=O)NCc3ccccc3Cl)CC2)s1	inactive
CCC1CCCCN1CCCNC(=O)c1cc2c(Cl)nc3ccccc3c2s1 (centres undefined)	inactive
CCOc1ccc(NC(=O)c2c(NC(=O)Cc3ccccc3)sc3c2CCC(C)C3)cc1 (centres undefined)	inactive
O=S(=O)(c1ccc(Cl)cc1)c1nnn2c1nc(NC1CCCC1)c1sccc12	inactive
O=C(NCCCN1CCN(c2cccc(Cl)c2)CC1)c1nnc(Cc2ccc(F)cc2Cl)o1	inactive
Cc1ccccc1CNC(=O)CSc1nnc(C)c2c(C)n(-c3ccccc3)nc12	inactive
Cc1ccc(CCNC(=O)C2CCN(c3nnc(-n4cccc4CNc4ccc(C)cc4)s3)CC2)cc1	inactive
CCOC(=O)c1ccc(N2C(=O)c3n[nH]c(C)c3C2c2ccc(O)c(OC)c2)cc1 (centres undefined)	inactive
CCOC(=O)c1c(C)[nH]c(CCC(=O)NCCCN2CCN(c3cccc(Cl)c3)CC2)c1C	inactive
Cc1ccc(Cn2c(C)c3cnn(CC(=O)NCc4ccccc4)c(=O)c3c2C)cc1	inactive
CCCn1c2ccccc2c2cnn(CC(=O)NCC3CCN(Cc4ccc(C)cc4)CC3)c(=O)c21	inactive
CCCS(=O)(=O)c1ncc(Cl)c(C(=O)Nc2scc(-c3ccccc3)c2C(=O)OCC)n1	inactive
CCC1=Nc2cc(C(=O)NCCCOC(C)C)ccc2Sc2ccc(C)cc21	inactive
Cc1ccc(OCCSc2nc3ccc(NC(=O)COc4ccc(C)cc4)cc3s2)cc1	inactive
COc1cccc(NC(=O)CSC2=Nc3ccccc3C3=NC(CC(=O)NC4CCCCC4)C(=O)N23)c1 (centres undefined)	inactive
